Laboratory results from the supplement of paper PMC11732987, “Enantioselective OTUD7B fragment discovery through chemoproteomics screening and high-throughput optimisation” (Communications Chemistry, 2025).

Columns and labels:
Assay in all cases: log2 ratio of Biotin-Ahx-Ub-VS probe labelling (fragment/DMSO); higher = less target engagement (more negative = stronger competition), active = hit call of the paper (q ≤ 0.05, log2 ratio ≤ -1)
Details in all cases: compound concentration: 200 uM; treatment time: 3 h
USP42 = target: T1, USP42 (UniProt Q9H9J4)
T1 sequence (whole entry): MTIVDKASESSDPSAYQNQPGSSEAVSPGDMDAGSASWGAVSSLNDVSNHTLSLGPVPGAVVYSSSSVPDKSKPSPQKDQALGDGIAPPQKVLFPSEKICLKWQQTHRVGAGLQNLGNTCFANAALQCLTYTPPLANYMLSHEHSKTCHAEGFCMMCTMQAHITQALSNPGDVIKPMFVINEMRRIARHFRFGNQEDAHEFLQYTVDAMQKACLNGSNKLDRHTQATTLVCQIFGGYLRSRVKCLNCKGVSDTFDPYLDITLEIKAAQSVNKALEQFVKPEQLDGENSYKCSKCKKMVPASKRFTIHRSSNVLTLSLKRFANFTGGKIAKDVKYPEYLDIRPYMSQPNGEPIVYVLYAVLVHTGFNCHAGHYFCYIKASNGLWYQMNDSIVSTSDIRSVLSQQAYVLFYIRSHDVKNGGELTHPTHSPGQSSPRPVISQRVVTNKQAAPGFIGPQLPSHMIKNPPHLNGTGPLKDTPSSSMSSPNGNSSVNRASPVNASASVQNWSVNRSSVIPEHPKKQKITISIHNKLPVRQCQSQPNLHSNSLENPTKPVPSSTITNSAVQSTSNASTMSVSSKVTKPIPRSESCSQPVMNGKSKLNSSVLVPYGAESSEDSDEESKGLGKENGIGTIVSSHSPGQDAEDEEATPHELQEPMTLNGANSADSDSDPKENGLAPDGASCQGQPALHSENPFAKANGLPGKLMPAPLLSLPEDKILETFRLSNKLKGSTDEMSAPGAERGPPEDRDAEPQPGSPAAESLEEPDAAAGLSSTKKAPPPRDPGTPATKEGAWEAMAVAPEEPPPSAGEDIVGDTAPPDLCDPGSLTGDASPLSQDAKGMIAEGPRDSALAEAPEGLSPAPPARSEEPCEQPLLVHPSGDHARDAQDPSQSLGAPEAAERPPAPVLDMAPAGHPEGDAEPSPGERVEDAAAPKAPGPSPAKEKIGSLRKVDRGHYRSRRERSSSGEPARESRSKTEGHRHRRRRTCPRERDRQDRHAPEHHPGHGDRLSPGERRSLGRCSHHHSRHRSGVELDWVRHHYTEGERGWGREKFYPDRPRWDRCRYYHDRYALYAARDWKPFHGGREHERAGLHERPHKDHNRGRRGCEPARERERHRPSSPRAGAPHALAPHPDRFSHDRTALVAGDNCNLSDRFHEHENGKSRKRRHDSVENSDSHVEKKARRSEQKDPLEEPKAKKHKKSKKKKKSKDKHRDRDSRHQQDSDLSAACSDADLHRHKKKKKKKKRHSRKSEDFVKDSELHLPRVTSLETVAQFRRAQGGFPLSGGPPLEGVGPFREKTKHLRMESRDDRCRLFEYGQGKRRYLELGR
In short: (§1)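 HEK293T lysate, 495 µg per sample in Tris/CHAPS/IGEPAL buffer with protease inhibitors, was treated in triplicate with fragment at 200 µM or vehicle for 3 h and then with Biotin-Ahx-Ub-VS at 0.5 µM final for 1 h. Labelled DUBs were NeutrAvidin-enriched, digested with LysC and trypsin, and run by diaPASEF LC-MS/MS. Spectronaut label-free quantities were global-median-normalised, and values are average log2 fragment/vehicle ratios by unpaired t-test on proteins with ≥2 unique peptides.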

USP46 = USP46 (UniProt P62068)
In short: as §1

USP47 = target: T2, USP47 (UniProt Q96K76)
T2 sequence (whole entry): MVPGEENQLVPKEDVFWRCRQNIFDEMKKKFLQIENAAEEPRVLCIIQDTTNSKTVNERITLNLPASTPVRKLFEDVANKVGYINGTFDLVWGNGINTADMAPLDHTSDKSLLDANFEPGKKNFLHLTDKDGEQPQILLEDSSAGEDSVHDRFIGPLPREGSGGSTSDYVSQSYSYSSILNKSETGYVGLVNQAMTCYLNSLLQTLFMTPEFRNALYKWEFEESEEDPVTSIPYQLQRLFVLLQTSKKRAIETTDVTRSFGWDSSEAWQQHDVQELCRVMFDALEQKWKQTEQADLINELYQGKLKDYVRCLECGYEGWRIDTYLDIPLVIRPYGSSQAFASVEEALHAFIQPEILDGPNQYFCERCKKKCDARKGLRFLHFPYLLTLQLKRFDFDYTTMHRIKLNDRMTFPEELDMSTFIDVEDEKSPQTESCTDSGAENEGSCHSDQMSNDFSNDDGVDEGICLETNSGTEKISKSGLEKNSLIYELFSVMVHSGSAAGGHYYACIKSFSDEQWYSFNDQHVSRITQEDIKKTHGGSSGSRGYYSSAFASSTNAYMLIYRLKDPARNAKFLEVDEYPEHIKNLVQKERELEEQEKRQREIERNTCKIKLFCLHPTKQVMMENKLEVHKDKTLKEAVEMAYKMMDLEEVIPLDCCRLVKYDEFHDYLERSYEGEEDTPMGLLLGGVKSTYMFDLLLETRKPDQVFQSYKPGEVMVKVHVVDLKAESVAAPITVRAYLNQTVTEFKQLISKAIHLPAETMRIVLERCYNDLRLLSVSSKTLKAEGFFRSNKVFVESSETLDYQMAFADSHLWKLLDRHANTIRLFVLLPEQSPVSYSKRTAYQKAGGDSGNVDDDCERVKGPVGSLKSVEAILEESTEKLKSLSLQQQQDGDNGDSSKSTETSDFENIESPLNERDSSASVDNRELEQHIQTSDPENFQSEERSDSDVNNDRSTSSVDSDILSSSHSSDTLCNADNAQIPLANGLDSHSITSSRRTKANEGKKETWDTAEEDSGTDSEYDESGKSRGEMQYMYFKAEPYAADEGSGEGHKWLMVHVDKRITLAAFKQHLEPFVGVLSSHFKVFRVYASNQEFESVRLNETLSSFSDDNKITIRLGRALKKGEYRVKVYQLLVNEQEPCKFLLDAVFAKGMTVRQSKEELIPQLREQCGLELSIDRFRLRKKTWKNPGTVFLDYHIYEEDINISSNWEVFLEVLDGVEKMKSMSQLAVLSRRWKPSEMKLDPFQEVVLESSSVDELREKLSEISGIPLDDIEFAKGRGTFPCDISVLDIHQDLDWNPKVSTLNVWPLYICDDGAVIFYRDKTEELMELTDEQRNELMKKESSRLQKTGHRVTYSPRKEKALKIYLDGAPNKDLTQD
In short: as §1

USP48 = target: T3, USP48 (UniProt Q86UV5)
T3 sequence (whole entry): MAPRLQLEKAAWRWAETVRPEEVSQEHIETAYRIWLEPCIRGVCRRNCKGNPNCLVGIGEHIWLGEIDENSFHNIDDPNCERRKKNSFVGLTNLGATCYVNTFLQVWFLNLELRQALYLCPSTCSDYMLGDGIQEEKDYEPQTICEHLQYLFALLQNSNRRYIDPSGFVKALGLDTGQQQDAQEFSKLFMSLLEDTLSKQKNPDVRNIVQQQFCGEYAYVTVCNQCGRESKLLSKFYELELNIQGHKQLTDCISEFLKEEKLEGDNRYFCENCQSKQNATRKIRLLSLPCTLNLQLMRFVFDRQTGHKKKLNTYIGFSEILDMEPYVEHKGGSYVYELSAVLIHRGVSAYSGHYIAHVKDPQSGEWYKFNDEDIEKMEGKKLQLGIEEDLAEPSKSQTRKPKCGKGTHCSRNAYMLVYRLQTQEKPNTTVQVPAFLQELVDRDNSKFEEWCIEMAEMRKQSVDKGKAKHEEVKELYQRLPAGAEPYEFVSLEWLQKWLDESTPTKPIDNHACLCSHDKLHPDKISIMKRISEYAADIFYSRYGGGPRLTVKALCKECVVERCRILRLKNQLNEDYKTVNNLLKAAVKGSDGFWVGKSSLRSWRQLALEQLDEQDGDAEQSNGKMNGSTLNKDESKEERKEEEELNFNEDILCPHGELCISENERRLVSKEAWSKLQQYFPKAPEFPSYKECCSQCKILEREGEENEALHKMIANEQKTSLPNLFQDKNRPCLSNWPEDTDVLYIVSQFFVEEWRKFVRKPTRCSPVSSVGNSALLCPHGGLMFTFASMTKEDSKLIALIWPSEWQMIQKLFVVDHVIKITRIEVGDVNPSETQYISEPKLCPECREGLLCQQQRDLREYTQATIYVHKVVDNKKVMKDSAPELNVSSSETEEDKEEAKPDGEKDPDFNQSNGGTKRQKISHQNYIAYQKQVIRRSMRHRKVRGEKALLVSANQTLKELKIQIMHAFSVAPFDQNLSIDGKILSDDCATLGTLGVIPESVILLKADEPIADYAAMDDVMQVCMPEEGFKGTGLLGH
In short: as §1

USP5 = target: T4, USP5 (UniProt P45974)
T4 sequence (whole entry): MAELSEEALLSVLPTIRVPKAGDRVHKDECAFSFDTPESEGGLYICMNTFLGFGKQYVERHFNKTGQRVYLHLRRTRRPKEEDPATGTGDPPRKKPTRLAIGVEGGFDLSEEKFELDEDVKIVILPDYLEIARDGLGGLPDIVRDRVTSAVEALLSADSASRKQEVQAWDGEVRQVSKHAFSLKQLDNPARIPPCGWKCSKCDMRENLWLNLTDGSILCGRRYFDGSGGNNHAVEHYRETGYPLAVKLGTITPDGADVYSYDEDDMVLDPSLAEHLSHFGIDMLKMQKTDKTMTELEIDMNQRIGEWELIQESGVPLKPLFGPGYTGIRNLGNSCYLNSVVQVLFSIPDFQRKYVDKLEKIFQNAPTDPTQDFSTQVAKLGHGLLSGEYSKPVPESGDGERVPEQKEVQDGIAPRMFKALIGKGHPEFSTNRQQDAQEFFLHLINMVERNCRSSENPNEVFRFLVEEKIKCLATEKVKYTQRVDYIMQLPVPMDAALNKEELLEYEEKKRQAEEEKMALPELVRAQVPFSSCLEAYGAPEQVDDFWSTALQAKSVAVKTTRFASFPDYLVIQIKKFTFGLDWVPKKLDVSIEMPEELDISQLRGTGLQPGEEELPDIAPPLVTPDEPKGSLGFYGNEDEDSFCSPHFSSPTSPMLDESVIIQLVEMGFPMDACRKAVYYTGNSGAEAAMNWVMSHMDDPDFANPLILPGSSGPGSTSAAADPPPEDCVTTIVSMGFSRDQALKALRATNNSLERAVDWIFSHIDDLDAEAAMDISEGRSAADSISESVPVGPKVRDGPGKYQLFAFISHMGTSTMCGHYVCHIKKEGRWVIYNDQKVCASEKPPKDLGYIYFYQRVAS
In short: as §1

USP54 = USP54 (UniProt Q70EL1)
In short: as §1

USP7 = USP7 (UniProt Q93009)
In short: as §1

USP8 = target: T5, USP8 (UniProt P40818)
T5 sequence (whole entry): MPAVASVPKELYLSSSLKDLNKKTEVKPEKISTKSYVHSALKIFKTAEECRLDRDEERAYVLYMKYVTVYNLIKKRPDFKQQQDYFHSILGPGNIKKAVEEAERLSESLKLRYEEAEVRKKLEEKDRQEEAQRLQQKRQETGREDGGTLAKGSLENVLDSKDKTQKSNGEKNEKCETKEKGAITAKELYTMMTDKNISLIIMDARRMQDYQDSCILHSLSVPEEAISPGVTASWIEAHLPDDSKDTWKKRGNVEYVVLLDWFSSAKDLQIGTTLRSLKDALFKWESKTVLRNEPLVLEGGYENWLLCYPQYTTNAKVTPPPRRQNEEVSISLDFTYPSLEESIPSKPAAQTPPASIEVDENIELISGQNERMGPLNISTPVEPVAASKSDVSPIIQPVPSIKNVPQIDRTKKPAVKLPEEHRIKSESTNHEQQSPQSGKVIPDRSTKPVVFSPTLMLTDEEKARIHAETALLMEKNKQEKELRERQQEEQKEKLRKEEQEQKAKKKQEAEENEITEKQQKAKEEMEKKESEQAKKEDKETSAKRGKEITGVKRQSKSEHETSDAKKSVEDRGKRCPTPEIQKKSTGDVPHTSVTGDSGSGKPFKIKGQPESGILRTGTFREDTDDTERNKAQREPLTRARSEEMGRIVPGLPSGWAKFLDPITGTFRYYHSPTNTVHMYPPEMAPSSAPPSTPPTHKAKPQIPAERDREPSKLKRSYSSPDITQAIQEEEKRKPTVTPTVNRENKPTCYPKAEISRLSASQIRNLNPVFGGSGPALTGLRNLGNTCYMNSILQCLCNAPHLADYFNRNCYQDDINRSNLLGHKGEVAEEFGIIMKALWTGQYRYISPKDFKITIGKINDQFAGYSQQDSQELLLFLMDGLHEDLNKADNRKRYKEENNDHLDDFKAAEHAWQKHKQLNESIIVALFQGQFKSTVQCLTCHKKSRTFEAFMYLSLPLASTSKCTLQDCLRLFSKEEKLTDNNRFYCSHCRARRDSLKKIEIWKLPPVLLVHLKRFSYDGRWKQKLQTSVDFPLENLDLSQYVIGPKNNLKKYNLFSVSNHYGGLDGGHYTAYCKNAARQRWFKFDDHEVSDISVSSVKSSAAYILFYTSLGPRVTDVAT
In short: as §1

USP9X = USP9X (UniProt Q93008)
In short: as §1

UniProt O00487 = target: UniProt O00487
In short: as §1

Measured: log2 ratio of Biotin-Ahx-Ub-VS probe labelling

Sequence of USP9X (Q93008 whole entry): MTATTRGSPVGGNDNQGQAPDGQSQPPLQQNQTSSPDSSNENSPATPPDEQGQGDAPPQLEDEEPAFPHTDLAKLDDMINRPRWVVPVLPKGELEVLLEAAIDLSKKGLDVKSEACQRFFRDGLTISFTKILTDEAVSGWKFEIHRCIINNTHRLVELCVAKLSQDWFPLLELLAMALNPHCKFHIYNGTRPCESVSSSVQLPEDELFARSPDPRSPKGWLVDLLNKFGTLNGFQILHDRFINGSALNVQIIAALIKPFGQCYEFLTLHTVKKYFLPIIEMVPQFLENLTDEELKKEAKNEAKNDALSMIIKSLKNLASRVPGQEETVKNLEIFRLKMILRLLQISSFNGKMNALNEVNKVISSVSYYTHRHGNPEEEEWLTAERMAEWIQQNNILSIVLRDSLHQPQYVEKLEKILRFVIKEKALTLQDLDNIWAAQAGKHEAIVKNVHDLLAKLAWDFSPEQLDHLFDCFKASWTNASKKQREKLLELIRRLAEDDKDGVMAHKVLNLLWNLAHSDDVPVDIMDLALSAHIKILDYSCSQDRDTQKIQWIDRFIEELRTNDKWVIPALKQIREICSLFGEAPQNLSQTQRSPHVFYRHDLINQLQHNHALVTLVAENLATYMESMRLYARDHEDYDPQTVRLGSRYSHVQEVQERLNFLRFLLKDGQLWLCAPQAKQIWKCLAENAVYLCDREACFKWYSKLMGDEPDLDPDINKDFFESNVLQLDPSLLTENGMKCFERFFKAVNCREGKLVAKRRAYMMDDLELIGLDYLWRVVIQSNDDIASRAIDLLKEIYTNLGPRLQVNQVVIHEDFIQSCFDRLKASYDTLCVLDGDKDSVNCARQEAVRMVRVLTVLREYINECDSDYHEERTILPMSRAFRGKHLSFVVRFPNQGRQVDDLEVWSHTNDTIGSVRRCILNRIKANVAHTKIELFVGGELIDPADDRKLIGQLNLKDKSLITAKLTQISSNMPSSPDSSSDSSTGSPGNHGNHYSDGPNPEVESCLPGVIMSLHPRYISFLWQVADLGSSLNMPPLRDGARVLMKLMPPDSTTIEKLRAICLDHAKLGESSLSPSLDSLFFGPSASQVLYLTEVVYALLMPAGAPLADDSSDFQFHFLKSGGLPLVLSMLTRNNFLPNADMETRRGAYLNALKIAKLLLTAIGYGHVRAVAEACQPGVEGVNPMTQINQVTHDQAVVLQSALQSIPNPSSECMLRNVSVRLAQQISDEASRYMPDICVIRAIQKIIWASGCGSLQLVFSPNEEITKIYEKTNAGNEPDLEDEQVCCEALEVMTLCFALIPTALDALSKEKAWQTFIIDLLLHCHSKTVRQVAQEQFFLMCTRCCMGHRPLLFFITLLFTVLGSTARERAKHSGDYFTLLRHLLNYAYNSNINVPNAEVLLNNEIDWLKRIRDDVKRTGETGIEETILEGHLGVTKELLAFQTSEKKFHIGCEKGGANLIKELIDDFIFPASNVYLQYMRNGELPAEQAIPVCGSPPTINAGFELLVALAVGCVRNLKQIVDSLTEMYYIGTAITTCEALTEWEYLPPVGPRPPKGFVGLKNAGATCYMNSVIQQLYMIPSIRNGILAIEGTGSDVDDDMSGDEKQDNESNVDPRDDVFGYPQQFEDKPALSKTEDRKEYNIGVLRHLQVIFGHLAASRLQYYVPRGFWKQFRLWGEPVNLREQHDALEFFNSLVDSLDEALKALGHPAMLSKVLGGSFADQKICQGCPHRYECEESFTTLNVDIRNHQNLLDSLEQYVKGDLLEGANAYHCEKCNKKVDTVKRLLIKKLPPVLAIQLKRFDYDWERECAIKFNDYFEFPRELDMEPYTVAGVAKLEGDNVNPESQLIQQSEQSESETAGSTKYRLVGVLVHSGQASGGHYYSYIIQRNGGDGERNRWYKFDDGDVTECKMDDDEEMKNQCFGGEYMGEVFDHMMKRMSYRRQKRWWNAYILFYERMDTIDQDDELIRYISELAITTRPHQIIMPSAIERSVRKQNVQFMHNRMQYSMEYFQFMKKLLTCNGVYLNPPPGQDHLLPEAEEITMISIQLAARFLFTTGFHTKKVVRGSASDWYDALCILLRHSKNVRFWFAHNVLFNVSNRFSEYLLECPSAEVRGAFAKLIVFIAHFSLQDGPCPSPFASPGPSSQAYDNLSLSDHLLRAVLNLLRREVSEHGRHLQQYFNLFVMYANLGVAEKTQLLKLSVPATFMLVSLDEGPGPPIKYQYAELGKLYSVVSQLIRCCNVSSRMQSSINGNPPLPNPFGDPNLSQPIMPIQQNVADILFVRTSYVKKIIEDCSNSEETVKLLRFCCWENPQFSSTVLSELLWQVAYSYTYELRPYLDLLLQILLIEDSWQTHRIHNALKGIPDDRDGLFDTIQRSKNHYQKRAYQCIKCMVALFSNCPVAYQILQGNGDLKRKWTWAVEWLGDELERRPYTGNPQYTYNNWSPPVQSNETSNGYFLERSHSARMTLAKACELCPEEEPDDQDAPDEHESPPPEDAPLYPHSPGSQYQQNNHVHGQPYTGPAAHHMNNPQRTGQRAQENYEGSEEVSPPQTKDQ
Sequence of USP54 (Q70EL1 whole entry): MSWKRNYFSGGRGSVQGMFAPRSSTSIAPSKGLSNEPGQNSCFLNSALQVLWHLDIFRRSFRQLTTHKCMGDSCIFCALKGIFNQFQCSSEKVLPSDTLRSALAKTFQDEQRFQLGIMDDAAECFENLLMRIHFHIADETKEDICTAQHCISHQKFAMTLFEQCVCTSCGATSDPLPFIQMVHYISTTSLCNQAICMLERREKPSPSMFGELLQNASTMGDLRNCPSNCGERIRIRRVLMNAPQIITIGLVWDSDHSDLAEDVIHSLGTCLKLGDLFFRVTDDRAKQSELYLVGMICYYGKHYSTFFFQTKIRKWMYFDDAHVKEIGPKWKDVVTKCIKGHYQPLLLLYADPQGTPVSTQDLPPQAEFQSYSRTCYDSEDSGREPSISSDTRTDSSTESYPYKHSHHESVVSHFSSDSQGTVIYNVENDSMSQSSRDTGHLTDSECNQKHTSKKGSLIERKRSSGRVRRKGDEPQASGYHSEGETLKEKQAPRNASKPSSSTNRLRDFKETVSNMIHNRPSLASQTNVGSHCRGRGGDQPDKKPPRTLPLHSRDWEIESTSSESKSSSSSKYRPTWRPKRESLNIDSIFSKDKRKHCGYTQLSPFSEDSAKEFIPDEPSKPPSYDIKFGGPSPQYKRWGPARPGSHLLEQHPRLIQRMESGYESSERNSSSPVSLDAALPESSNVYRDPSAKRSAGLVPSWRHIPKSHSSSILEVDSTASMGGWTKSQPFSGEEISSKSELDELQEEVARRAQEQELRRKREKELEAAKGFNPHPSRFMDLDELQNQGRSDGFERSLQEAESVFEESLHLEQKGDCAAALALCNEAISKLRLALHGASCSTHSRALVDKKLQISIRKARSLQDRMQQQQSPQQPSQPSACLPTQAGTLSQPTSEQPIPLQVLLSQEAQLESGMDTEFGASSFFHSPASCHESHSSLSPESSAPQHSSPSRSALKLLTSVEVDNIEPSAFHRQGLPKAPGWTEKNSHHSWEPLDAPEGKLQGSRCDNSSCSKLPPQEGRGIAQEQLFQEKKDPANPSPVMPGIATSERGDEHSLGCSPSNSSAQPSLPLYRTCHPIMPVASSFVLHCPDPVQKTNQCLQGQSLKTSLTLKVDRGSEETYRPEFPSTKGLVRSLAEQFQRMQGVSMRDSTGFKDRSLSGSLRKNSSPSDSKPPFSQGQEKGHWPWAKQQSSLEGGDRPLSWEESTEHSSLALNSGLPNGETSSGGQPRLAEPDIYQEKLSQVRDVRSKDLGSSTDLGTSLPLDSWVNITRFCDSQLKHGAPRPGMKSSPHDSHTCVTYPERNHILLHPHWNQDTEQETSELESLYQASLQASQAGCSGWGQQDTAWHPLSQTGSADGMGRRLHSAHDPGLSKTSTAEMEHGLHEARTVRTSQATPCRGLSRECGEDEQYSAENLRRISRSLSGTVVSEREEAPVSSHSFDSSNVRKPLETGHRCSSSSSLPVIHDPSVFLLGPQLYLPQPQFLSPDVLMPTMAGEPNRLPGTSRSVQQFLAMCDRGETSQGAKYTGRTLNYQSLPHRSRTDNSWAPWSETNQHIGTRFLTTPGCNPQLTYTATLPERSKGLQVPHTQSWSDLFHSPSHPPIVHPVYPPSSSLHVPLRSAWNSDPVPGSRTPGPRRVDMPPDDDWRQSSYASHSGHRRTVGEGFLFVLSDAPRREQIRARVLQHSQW
Sequence of UniProt O00487 (O00487 whole entry): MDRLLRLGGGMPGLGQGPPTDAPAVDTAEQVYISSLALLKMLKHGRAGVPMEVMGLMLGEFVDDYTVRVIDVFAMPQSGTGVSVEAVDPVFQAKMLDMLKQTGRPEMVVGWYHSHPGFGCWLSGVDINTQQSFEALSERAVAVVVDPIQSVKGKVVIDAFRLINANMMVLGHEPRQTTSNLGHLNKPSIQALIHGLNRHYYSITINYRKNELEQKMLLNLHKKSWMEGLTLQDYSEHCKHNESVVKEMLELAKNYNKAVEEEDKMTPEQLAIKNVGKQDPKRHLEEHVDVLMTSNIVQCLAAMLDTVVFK
Sequence of USP46 (P62068 whole entry): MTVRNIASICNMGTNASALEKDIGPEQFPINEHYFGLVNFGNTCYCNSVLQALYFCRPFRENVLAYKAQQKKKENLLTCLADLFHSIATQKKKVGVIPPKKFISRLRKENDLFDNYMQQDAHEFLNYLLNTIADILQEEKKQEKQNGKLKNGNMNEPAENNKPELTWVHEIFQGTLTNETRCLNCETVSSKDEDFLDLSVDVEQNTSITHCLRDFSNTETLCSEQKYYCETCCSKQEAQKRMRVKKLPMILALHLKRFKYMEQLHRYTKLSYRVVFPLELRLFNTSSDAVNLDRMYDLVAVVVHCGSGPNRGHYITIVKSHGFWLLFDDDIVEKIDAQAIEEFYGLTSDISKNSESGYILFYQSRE

O=C(CCl)N1CCc2ccccc2C(O)C1 (stereo not given)
inactive: USP42 0.325 | USP46 -0.184 | USP47 0.0442 | USP48 -0.682 | USP5 -0.103 | USP54 0.265 | USP7 -0.687 | USP8 -0.372 | USP9X -0.333 | UniProt O00487 -0.0272
